Most compounds without a hit are left out; they make up all but 19% or so of the library.
Pf growth 96h: inhibits malaria parasite growth, 96 h. P. falciparum luciferase reporter growth, 96 h. Potency, µM (highest dose often 28.7 µM), for the others: top-dose activity change, negative = inhibition, most hits filed as inhibitors. 320,000 tested, 6.9% active; note: potency is the fitted concentration of half-maximal effect; % is set by controls: 0 for no effect and ±100 for the full control effect
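Infected RBCs, 2% Hct / 0.05% parasitemia final; luciferase-reporter P. falciparum; cpd 96 h, 37 C, 5% CO2; luciferase detection reagent; luminescence.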
SARS PLpro yeast: SARS-CoV PLP inhibition in yeast; S. cerevisiae expressing SARS-CoV PLpro, growth rescue; Potency, µM (top dose mostly 32.9 µM), for the others: at the highest dose activity, positive = growth rescue, hits mostly activators; 330,000 tested, 0.19% active; AID 485353; calls by dose curve; note: potency is the fitted concentration of half-maximal effect; 0% is about no effect; nearly all actives have a fitted effect of over 55% in size
AMA1 RON2 block: AMA1-RON2 (P. falciparum) interaction inhibition | 360,000 tested, 0.2% active | AlphaScreen AMA1-biotinylated RON2 peptide binding | Potency, µM (titrated, usually from 58.2 µM), for inactives: at the top dose activity change, negative = inhibition, actives largely listed as inhibitors;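 note: potency is the fitted concentration of half-maximal effect; 0% = vehicle wells and -100% = peptide control; nearly all actives have a fitted effect of over 45% in size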
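AMA1 (3D7) with his tag at 25 nM final met compounds first, then biotinylated RON2 peptide at 25 nM; detection used donor plus acceptor beads, 10 µg/mL apiece, read by AlphaScreen after 30 min at room temperature.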
Cycloheximide cs: affects cycloheximide protein synthesis inhibition readout, counter-screen | cell reporter, cycloheximide protein synthesis inhibition counterscreen | max response, % | 300,000 tested, 12% active | AID 2314; in the data active = max response mostly above about 13%, no sharp cut-off; inactive = mostly below about 14%; note: read at 38.3 µM for the half of the compounds with a filed dose; 0% is about no effect
Shiga toxin inh: blocks Shiga toxin action in Vero cells; 290,000 tested, 9.2% active; AID 2315; Vero cells, Shiga toxin protein synthesis inhibition reporter; inhibition, % at 38.7 µM; in the data active = inhibition mostly above about 28%, no sharp cut-off; inactive = mostly below about 43%; note: 0% is about no effect
Pf growth 48h: inhibits P. falciparum growth in the first generation, 48 h | P. falciparum luciferase growth in erythrocytes, 48 h | Potency, µM (doses to about 28.7 µM), for the others: at the highest dose activity change, negative = inhibition, most hits filed as inhibitors | AID 504832 | 310,000 tested, 5.9% active; note: potency is the fitted concentration of half-maximal effect; % is set by controls: 0 for no effect and ±100 for the full control effect
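Firefly luciferase activity from engineered P. falciparum reports growth; inhibitors lower the luminescent signal. Cultures contained 2% hematocrit erythrocytes at 0.1% final parasitemia.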
* marks the source's active call; other numbers are inactive results; i = inactive; ? = inconclusive; . = no result shown; + = active, no number. Unless noted, calls come from the whole dose curve; as a rule, active = well fitted curve in the direction sought with a large enough effect; inconclusive = small, poorly fitted or top-dose-only effect, or another doubt; inactive = no such curve, though single readings can be large; an effect the other way counts as inactive or inconclusive.

SMILES	Pf growth 96h	SARS PLpro yeast	AMA1 RON2 block	Cycloheximide cs	Shiga toxin inh	Pf growth 48h
CN(C)c1ccc(NC(=S)NC23CC4CC(CC(C4)C2)C3)cc1	0.59µM*	1%	-3%	44*	52*	5.2µM*
Cc1ccc2c(c1)[C@@H]1CN(C)CC[C@@H]1N2C(=O)Nc1cccc(C(F)(F)F)c1	0.83µM*	4%	2%	-7	-17	.
O=C1CCC(=O)N1OCCCOc1ccc(Br)cc1Cl	0%	-10%	2%	30*	18	-1%
Cc1ccc(S(=O)(=O)N2CC=C(c3ccc(F)cc3)CC2)cc1	0%	-27%	6%	-1	-3	-11%
CCCN(CCC)S(=O)(=O)c1ccc(NC(=O)COc2ccccc2)cc1	9.3µM*	-8%	-9%	-4	-14	.
COCn1ccnc1C(=O)c1ccco1	.	.	5%	.	.	.
O=C(Cc1ccc(Cl)cc1)NCC(=O)N1CCCC1	3%	-2%	-3%	-3	-5	18%
COC(=O)c1c(C)n(-c2ccccc2)c2ccc(O)cc12	.	-9%	-9%	-3	-16	?
CCn1c(=O)c(C(=O)NCCc2ccccc2)c(O)c2ccccc21	13%	-3%	66%	1	-2	?
Nn1cc(-c2ccccc2)nc1SCC(=O)N1CCN(S(=O)(=O)c2ccccc2)CC1	-7%	-2%	-7%	9	6	?
CC(=O)Nc1ccc(NC(=O)CSc2nc(=O)n(Cc3ccncc3)c3c2CCC3)cc1	-10%	3%	-2%	.	.	-39%
CCNC(=O)/C(C#N)=C/c1c(N2CCCCCC2)nc2c(C)cccn2c1=O	13µM*	-2%	6%	-9	-9	?
O=C(Nc1ccncc1)Nc1cccc(C(F)(F)F)c1	?	?	5%	7	18	?
COC(=O)C1=C(c2cccc(OCc3ccccc3)c2)C[C@@H]2CC[C@H]1N2C(=O)NCc1ccc(OC)cc1	?	-2%	-3%	.	.	7.4µM*
Cc1onc(C(=O)N2CCN(Cc3ccccc3)CC2)c1[N+](=O)[O-]	15µM*	5%	8%	-4	-22	-16%
O=C1c2ccccc2C(Nc2cccnc2)N1Cc1ccc2c(c1)OCO2 (stereo not drawn)	1.5µM*	-6%	-6%	-6	-12	-14%
NC(=O)CSc1nc(-c2ccccc2)nc2c1CCCC2	7.4µM*	-1%	0%	4	22	9%
CC(C)c1cccc(C2=CC(=O)C[C@H](c3ccc(F)cc3)C2)c1	2.3µM*	0%	25%	.	.	1.7µM*
CC1CCCCN1C(=O)CSc1nc(-c2ccccc2)cn1N (stereo not drawn)	47%	-5%	-6%	25*	46*	77%
Cc1ccccc1NC(=O)/C(C#N)=C\c1cn(CC(=O)O)c2ccccc12	?	0%	5%	8	-16	-2%
CCCC(=O)c1ccc2c(c1)OCCO2	.	9%	20%	10	28	31%
COc1ccc(N2CCN(C(=O)c3ccc4nc(N5CCCCC5)sc4c3)CC2)cc1	5%	2%	0%	53*	44*	18%
COc1cc(/C=C2\NC(=S)N(C)C2=O)ccc1OCc1cccc(F)c1	-26%	-2%	46%	-2	-4	8%
Cn1c(CO)cnc1SCc1ccc(F)cc1	0%	2%	12%	17*	50*	i
CSc1snnc1-c1ccccc1	11%	2%	6%	3	-1	?
SMILES	Pf growth 96h	SARS PLpro yeast	AMA1 RON2 block	Cycloheximide cs	Shiga toxin inh	Pf growth 48h
Cc1ccc2cccc(S(=O)(=O)Nc3ccc4c(c3)OCO4)c2n1	0%	-4%	-11%	-2	-2	-4%
CCC(C)/C(C)=N/NC(=O)c1ccc(COc2ccc(Cl)c(C)c2)cc1 (stereo not drawn)	44%	-43%	58%	38*	33	63%
OC1CCCCC1	26%	-6%	4%	.	.	32%
Cc1cccc(COCC(Cc2ccccc2)N2CCN(C(=O)c3cc(Cl)cc(Cl)c3)CCC2=O)c1 (stereo not drawn)	15µM*	-10%	-2%	-1	18	?
COc1cc(/C=N/N=C(N)N)ccc1OCc1ccccc1Cl	29%	-2%	-15%	19	5	2.6µM*
O=C(/C=C/c1ccccc1O)c1ccco1	13%	-7%	6%	30*	61*	0%
O=c1c2ccccc2nc(-c2cccs2)n1-c1ccc2ccccc2c1	?	20%	-20%	29*	+	-3%
CC1CCN(C(=O)CSc2nnc3c(n2)[nH]c2ccccc23)CC1	34%	1%	-3%	-5	-5	?
C=CCNc1nc(C(=O)OC(C)C(=O)c2ccc(C)cc2)cs1 (stereo not drawn)	.	2%	6%	.	.	.
Cc1ccc(NC(=O)Nc2ccc(Cl)c(Cl)c2)nc1	?	-1%	-7%	32*	70*	70%
CCN1C(=NCC(C)C)N[C@@H](c2cccc(C(F)(F)F)c2)C(C(=O)OC)=C1C	0.93µM*	-1%	2%	-3	-8	13µM*
N#Cc1c(-c2ccco2)ccn(Cc2cccc(F)c2)c1=O	?	0%	0%	8	17	?
CCS(=O)(=O)N1CCN(C(C)CCc2ccccc2)CC1 (stereo not drawn)	3.3µM*	-4%	?	-4	17	-6%
COc1ccc(NC(=O)CN(C)C(=O)c2c(-c3c(F)cccc3Cl)noc2C)cc1	?	1%	-4%	.	.	?
O=C(c1ccc(COc2ccccc2Br)o1)N1N=C(C(F)F)CC1(O)C(F)F (stereo not drawn)	-14%	3%	24%	-2	14	-13%
COc1ccc(C(NC(=O)/C=C\c2ccco2)c2ccc(OC)c(OC)c2)cc1 (stereo not drawn)	?	-6%	-7%	25*	105*	?
OCC1(Cc2ccc(Cl)cc2)CCN(CC2CC=CCC2)CC1 (stereo not drawn)	49%	0%	-4%	-2	-21	6.6µM*
Cc1ccc(N2CCN(c3ccc(C)cc3)C(CC(=O)O)C2=O)cc1 (stereo not drawn)	?	-1%	-8%	9.2*	4	12µM*
COc1ccc(C(=O)Oc2ccc(/C=N/O)cc2)cc1	?	-9%	-10%	74*	83*	49%
CCOc1ccc(N2CC(C(=O)Nc3nnc(C4CCCCC4)s3)CC2=O)cc1 (stereo not drawn)	?	-1%	2%	-3	-4	11%
C/C(=N\S(=O)(=O)c1ccc(C)cc1)N1CCN(S(=O)(=O)c2ccccc2)C1C(C)C (stereo not drawn)	.	7%	14%	3	-7	-29%
CN=C1S/C(=C\c2cccn2-c2cccc(Br)c2)C(=O)N1C	.	.	-7%	.	.	.
O=C(NCCCN1CCOCC1)c1ccc(-n2nc(C(F)(F)F)cc2-c2cccs2)cc1	.	-6%	-7%	-2	-15	9.3µM*

Assay outcomes from PubChem.
